Experiment [1] addresses Aldehyde dehydrogenase, mitochondrial (Homo sapiens) (UniProt P05091). The experiment is described as follows: qHTS for Inhibitors of the Aldehyde Dehydrogenase Family (ALDH2) Confirmatory screens (AID 2061303; active means well fitted inhibition curve with a large enough effect; title and protocol of this record describe different tests; further: nearly all actives have a fitted effect of over 45% in size; further: potency means the concentration at half of the fitted maximal effect). For orientation: Quantitative high-throughput screening tests each substance at several concentrations.
Experiment [2] in a line: qHTS for Inhibitors of the Aldehyde Dehydrogenase Family (ALDH1A2, ALDH1A3, ALDH2, ALDH3A1) (AID 2061307). Further: nearly all actives have a fitted effect of over 50% in size. On Potency: test system not described further here; potency means the concentration at half of the fitted maximal effect.
The target in experiment [3] is Retinaldehyde dehydrogenase 3 (Homo sapiens) (UniProt P47895). Briefly: qHTS for Inhibitors of the Aldehyde Dehydrogenase Family (ALDH1A3) Confirmatory screens (AID 2061311). Further: nearly all actives have a fitted effect of over 60% in size. Further: potency means the concentration at half of the fitted maximal effect.
Experiment [4] shares this target. Briefly: qHTS for Inhibitors of the Aldehyde Dehydrogenase Family (ALDH1A3) Primary screen (AID 2061315).
The target in experiment [5] is Aldehyde dehydrogenase 1A1 (Homo sapiens) (UniProt P00352). The experiment is described as follows: qHTS for Inhibitors of the Aldehyde Dehydrogenase Family (ALDH1A1) Confirmatory screens (AID 2061316). Further: nearly all actives have a fitted effect of over 65% in size. Further: potency means the concentration at half of the fitted maximal effect.
Experiment [6] concerns the target Retinal dehydrogenase 2 (Homo sapiens) (UniProt O94788). Briefly: qHTS for Inhibitors of the Aldehyde Dehydrogenase Family (ALDH1A2) Confirmation screens (AID 2061314). Further: nearly all actives have a fitted effect of over 65% in size. Further: potency means the concentration at half of the fitted maximal effect.

Results filed as inconclusive are left out. The source made the active and inactive calls. Unless noted, the call rests on the fitted dose curve; in most records, active means well fitted inhibition curve with a large enough effect; inconclusive means small, poorly fitted or top-dose-only effect; inactive means no such curve, though single readings can be large or run the other way.

In the case of `CC(C)(C)OC(=O)N1CCN(c2ccc(NCc3cccc(-c4ccc(C#N)cc4)n3)cc2)CC1`, the Potency was 0.201 µM (active) in experiment [1], 0.142 µM (active) in experiment [2] and 8.96 µM (active) in experiment [5]. The Potency result in experiment [3] and in experiment [4] was “inactive” each time.
Turning to `COc1cccc(-c2cc(C(=O)NCC(F)F)c3cnn(C)c3n2)c1`, the Potency entry in experiment [1], in experiment [2] and in experiment [5] was “inactive” throughout. The Potency in experiment [3] is 5.01 µM (active).
Regarding `COc1ccc(CC(=O)Nc2c(C(=O)N3CCN(c4ccccc4)CC3)oc3ccccc23)cc1OC`, the Potency entry in experiment [1], in experiment [2] and in experiment [6] was “inactive” in each case.
In the case of `N#Cc1ccc(-c2ccc(CNc3ccc(N4CCOCC4)cc3)o2)cc1`, the Potency in experiment [1] is 0.04 µM (active); in experiment [2] it was 0.565 µM (active); in experiment [3] it was 15.9 µM (active); in experiment [5] it was 7.98 µM (active).
Consider `Oc1ccc(CNc2cccnc2)c2cccnc12`, for which the Potency was 10.1 µM (active) in experiment [1]; 7.98 µM (active) in experiment [2]; 4.49 µM (active) in experiment [3]; 5.65 µM (active) in experiment [6]; 4 µM (active) in experiment [5].
In the case of `O=C(Nc1cccc(C(F)(F)F)c1)c1cccc(C(=O)Nc2cccc(C(F)(F)F)c2)c1`, the Potency entry in experiment [1], in experiment [2], in experiment [3] and in experiment [5] was “inactive” in each case.
On to `Cc1ccc(CCNc2ncnc3onc(-c4ccc(Cl)cc4)c23)cc1`, for which the Potency entry in experiment [1], in experiment [2], in experiment [6] and in experiment [5] was “inactive” each time. Moreover, in experiment [3], the Potency is 4.47 µM (active).
For `COc1cccc(-c2ccc(CNc3ccc(N4CCN(C(=O)OC(C)(C)C)CC4)cc3)o2)c1`, the Potency was 11.3 µM (active) in experiment [1] and 14.2 µM (active) in experiment [2]. The Potency entry in experiment [3] and in experiment [4] was “inactive” in each case.
On to `COc1ccc(-c2nc(CNS(=O)(=O)c3ccc(F)cc3)cs2)cc1`, for which the Potency in experiment [1] is 11.2 µM (active). Also, the Potency result in experiment [2], in experiment [3] and in experiment [5] was “inactive” throughout.
Turning to `COc1cccc(-c2ccc(CN3CCCC(NC(=O)Nc4ccccc4)C3)cc2)c1` (configuration not stated), the Potency entry in experiment [1] and in experiment [6] was “inactive” in each case. In experiment [2], the Potency was 12.6 µM (active).
Take `COc1ccccc1-c1cc(C(=O)NCc2ccc(C(F)(F)F)cc2)c2cnn(C)c2n1`: the Potency entry in experiment [1], in experiment [2], in experiment [6] and in experiment [5] was “inactive” throughout. In addition, in experiment [3], the Potency is 7.08 µM (active).
In the case of `CCOc1cc(CNc2ccc(C(=O)O)cc2)ccc1OCc1ccccc1`, the Potency in experiment [1] was 2 µM (active); in experiment [3] it was 0.199 µM (active); in experiment [6], 2.57 µM (active); in experiment [5] it was 6.47 µM (active). Further, in experiment [2], the Potency entry was “inactive”.
The corresponding values for `CC(=O)c1ccc(NC(=O)CSc2ccc3nc(-c4ccccc4)cn3n2)cc1` are 22.9 µM (active), 0.258 µM (active), 15.8 µM (active), 1.82 µM (active) and 0.0576 µM (active).
On to `CCOc1ccc(NC(=O)C2CCN(c3cnn(Cc4ccccc4)c(=O)c3)C2)cc1` (configuration not stated), for which the Potency entry in experiment [1], in experiment [2] and in experiment [6] was “inactive” in each case.
On to `CC(=O)c1ccc(N2CCN(S(=O)(=O)c3ccc4c(c3)C(C)(C)C(=O)N4)CC2)cc1`, for which the Potency result in experiment [1], in experiment [2], in experiment [6] and in experiment [5] was “inactive” in each case. In addition, the Potency in experiment [3] was 5.01 µM (active).
Regarding `O=c1[nH]c2ccc(NCc3ccc(-c4ccccc4F)o3)cc2[nH]1`, the Potency in experiment [1] is 0.576 µM (active); in experiment [2] it was 4.47 µM (active). In addition, in experiment [6], the Potency entry was “inactive”.

These data come from PubChem BioAssay (NCATS).
